Reference: PubChem BioAssay
Results filed as inconclusive are left out. Calls of active or inactive are those of the source. Unless noted, how the calls were made is not given here.

Key:
[1] = rapamycin-like changes in RPL19A-GFP expression – cell-based, S. cerevisiae, multiplex flow cytometry, primary screen (AID 1862; in the data active means percent of DMSO control GFP below about 86%;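 further: lower values mimic rapamycin by blocking the RPL19A rise seen in DMSO cells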); details: S. cerevisiae RPL19A-GFP strain, flow cytometry fluorescence, 3 h; at 10 µM; stronger effect = lower value
[2] = TOR pathway GLN3 branch reporter MEP2-GFP changes – S. cerevisiae, multiplex flow cytometry, primary screen (AID 1867;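 active means GFP response, as percent of the DMSO control, above the screen-wide mean plus 3 SD, about 139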;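 further: median GFP channel fluorescence of barcode-gated MEP2-GFP cells measured by flow cytometry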); details: S. cerevisiae MEP2-GFP strain, 3 h, at 10 µM, stronger effect = higher value
[3] = TOR pathway RTG branch CIT2 reporter changes – S. cerevisiae, GFP fusion, multiplex flow cytometry, primary screen (AID 1870;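 active means percent response above a set limit, the screen-wide mean plus 3 SD, cut at about 130% in these data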;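 further: barcoded CIT2-GFP strain pooled with four other GFP strains with rapamycin as positive control; median GFP fluorescence per well over plate mean of DMSO wells so 100% = DMSO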); details: S. cerevisiae CIT2-GFP expression, 3 h, at 10 µM, stronger effect = higher value
[4] = TOR pathway LAP4-GFP level changes – S. cerevisiae, multiplex flow cytometry, primary screen (AID 1873;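 active means GFP signal, as percent of the solvent control, above the screen mean plus 3 SD, about 149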); details: S. cerevisiae LAP4-GFP expression, 3 h, at 10 µM, stronger effect = higher value
[5] = reduced mouse 2C T cell binding to pMHC/ICAM-1 vesicles – MLPCN validation set, flow cytometry, LFA-1/ICAM-1 modulator project, pilot screen (AID 2523;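 active means response below a set limit, under 55% cells CD8-positive and vesicle-bound, and CD8 cells' 90th-percentile brightness under 279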;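 on vesicle binding response: mean PE anti-B7-1 fluorescence of CD8+ cells relative to row control; 100% = QL9-loaded vesicles with DMSO vehicle in the same plate row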); details: 2C mouse CD8+ T cells, at 7 µM, stronger effect = lower value; double positive events: measured here: CD8+/vesicle+ event percentage
[6] = molecular target: Integrin beta-1 (Homo sapiens) + Integrin alpha-4 (Homo sapiens) (UniProt P13612+P05556); experiment: alpha4beta1 integrin LIBS antibody binding reduction – U937 cells, HUTS-21 mAb, flow cytometry, validation set, VLA-4 allosteric modulator project, pilot screen (AID 2674;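 active means inhibition above 50%, about 3 SD of the validation set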;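 further: antibody binding induced by the VLA-4 ligand LDV present at three times its Kd; 0% = LDV ligand with antibody and no compound and 100% = antibody without LDV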); details: HUTS-21 LIBS mAb binding, at 6.7 µM, stronger effect = higher value
[7] = calorie-restriction mimetic ROS inhibitors, yeast – validation compound set, pilot screen (AID 2706;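 active means superoxide response below 65% of plate, a cut near 3 SD across the whole screen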;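 further: yeast exposed to compound for one week at 30 degrees C before staining; 100% = mean of all compound wells on the same plate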); details: S. cerevisiae aging, superoxide DHE fluorescence; at 10 µM; stronger effect = lower value
[8] = molecular target: Beta-adrenergic receptor kinase 1 (Homo sapiens) (UniProt P25098); experiment: GRK2 binders displacing RNA aptamer, biochemical, validation, human GRK2, bead flow cytometry (AID 488806;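 active means aptamer binding inhibition above 30%, about 3 SD of noise from non-fluorescent compounds; inactive means inhibition at or below 30%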); details: bead-bound GRK2, FAM-aptamer displacement, at 10 µM, stronger effect = higher value
[9] = molecular target: AP-2 complex subunit beta (Homo sapiens) (UniProt P63010); experiment: beta-arrestin/AP2 interaction blockers – biochemical, validation set, GST-AP2 beads, flow cytometry, pilot screen (AID 504541;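 active means inhibition above 54%, about 3 SD of non-fluorescent compounds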;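 further: AP2 carries R879A mutation and is captured from E. coli lysate; bead-bound FITC arrestin peptide fluorescence measuring arrestin peptide binding to AP2; 0% = DMSO wells and 100% = excess unlabeled arrestin peptide control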); details: FITC arrestin peptide, at 10 µM, stronger effect = higher value
[10] = cytosolic pH regulators acting via V-ATPase – S. cerevisiae, pHLuorin, HTS validation (AID 504600; in the data active means response above about 15%;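 further: plate controls were DMSO for no effect and reference compound for full effect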); details: V-ATPase proton transport, at 10 µM, stronger effect = higher value
[11] = test system: anti-desmoglein-3 scFv antibody binding to human DSG3; experiment: blockers of pathogenic pemphigus antibody–desmoglein-3 binding – biochemical, validation compound set, bead-based, flow cytometry, pilot screen (AID 588368;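 active means binding below the plate cutoff, the plate median minus 3 SD, with a reading above zero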;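 further: signal is the median channel fluorescence of bead-bound GFP antibody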); details: Protein G beads, DSG3-Fc, scFv-GFP binding, at 10 µM, stronger effect = lower value
[12] = test system: Botulinum neurotoxin type F light chain protease (Clostridium botulinum); experiment: Clostridium botulinum type F light chain protease inhibitors, microsphere substrate cleavage, validation (AID 588459); details: multiplex microsphere protease substrate cleavage assay, flow cytometry; at 10 µM; stronger effect = higher value
[13] = molecular target: Botulinum neurotoxin type A (Clostridium botulinum) (UniProt P0DPI0); experiment: BoNT/A light chain protease inhibitors, biochemical, multiplex microsphere flow cytometry, validation set (AID 588460); details: at 10 µM, stronger effect = higher value
[14] = molecular target: Lethal factor (Bacillus anthracis) (UniProt P15917); experiment: Bacillus anthracis lethal factor inhibition, microsphere flow cytometry protease assay, validation at 10 µM (AID 588461); details: multiplex microsphere protease cleavage assay, stronger effect = higher value
[15] = Nile Red efflux blockade in pump-expressing yeast – validation compound set, multiplex, phenotypic, pilot screen (AID 588506;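 active means efflux inhibition above 0.42, the validation set average plus 4 SD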;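 further: Nile Red retained in cells so higher fluorescence means more efflux inhibition; 0 = negative control wells and 1 = enniatin B 25 µM full block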); details: S. cerevisiae pump-expressing triplex, Nile Red efflux flow cytometry; at 10 µM; stronger effect = higher value
[16] = molecular target: ATP-binding cassette sub-family B member 6 (Homo sapiens) (UniProt Q9NP58); experiment: blockers of ABCB6-driven porphyrin uptake – K562-ABCB6 cells, flow cytometry, validation set, pilot screen (AID 588550;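 active means inhibition above the screen-wide mean plus 3 SD, about 51%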;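 further: 0% = DMSO wells and 100% = benzethonium chloride 70 µM positive control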); details: K562-ABCB6 porphyrin accumulation, 1 h, at 10 µM, stronger effect = higher value
[17] = AML differentiation inducers, ER-HoxA9 marrow cells – cell-based, GFP/MAC1 double positive, flow cytometry, validation set, primary screen (AID 588685;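 active means differentiation response of at least 50%, scaled between solvent and reference control, from cells with both markers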;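 further: compound exposure lasts four days before antibody staining and flow analysis; 0% = DMSO wells and 100% = 5 µM fulvestrant positive control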); details: stronger effect = higher value
[18] = hit retest on RPL19A-GFP reporter strain – cell-based, S. cerevisiae, flow cytometry, cherry picks, mother/daughter gates, confirmation (AID 2270;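 active means GFP response below 50% of the DMSO control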); details: 3 h, at 10 µM, stronger effect = lower value, 100 = same GFP as DMSO wells
[19] = yeast TOR pathway reporter LAP4-GFP change – cell-based, cherry picks, flow cytometry, mother/daughter gates, confirmation (AID 2271;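 active means GFP response above 150% of the DMSO control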;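 further: ratio of sample to DMSO plate mean so 100% equals DMSO level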); details: S. cerevisiae LAP4-GFP strain, 3 h, at 10 µM, stronger effect = higher value
[20] = TOR pathway CIT2 reporter hit retest – S. cerevisiae, GFP fusion, cherry picks, mother/daughter gates, confirmation (AID 2274;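 active means GFP response above 150% of the DMSO level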); details: S. cerevisiae CIT2-GFP strain, flow cytometry, 3 h, at 10 µM, stronger effect = higher value
[21] = measured here: daughter cell gate
[22] = measured here: mother cell gate
[23] = measured here: daughter cell gate response
[24] = measured here: mother cell gate response

Sequence of Integrin beta-1 (Homo sapiens) + Integrin alpha-4 (Homo sapiens) (P05556 whole entry, looked up): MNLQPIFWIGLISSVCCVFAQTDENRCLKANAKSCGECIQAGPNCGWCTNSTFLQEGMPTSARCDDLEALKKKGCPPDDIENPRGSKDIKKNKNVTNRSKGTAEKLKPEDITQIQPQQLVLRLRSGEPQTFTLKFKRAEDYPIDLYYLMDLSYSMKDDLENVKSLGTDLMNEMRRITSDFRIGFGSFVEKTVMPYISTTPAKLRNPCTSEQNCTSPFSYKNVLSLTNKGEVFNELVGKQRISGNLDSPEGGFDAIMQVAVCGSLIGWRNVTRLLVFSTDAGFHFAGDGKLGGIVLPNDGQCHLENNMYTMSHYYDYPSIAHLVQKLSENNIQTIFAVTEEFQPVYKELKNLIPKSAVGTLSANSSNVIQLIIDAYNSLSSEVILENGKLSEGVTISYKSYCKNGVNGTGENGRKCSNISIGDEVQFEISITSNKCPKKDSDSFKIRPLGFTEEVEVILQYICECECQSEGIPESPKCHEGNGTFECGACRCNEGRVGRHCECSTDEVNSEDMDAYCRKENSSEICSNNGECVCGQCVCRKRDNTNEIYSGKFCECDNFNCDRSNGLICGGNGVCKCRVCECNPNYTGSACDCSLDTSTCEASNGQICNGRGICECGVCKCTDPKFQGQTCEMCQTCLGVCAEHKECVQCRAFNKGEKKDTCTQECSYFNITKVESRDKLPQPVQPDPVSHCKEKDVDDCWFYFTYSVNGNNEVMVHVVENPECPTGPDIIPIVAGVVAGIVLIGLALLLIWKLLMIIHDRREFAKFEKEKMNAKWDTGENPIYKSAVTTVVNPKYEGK
Sequence of Integrin beta-1 (Homo sapiens) + Integrin alpha-4 (Homo sapiens) (P13612 whole entry, looked up): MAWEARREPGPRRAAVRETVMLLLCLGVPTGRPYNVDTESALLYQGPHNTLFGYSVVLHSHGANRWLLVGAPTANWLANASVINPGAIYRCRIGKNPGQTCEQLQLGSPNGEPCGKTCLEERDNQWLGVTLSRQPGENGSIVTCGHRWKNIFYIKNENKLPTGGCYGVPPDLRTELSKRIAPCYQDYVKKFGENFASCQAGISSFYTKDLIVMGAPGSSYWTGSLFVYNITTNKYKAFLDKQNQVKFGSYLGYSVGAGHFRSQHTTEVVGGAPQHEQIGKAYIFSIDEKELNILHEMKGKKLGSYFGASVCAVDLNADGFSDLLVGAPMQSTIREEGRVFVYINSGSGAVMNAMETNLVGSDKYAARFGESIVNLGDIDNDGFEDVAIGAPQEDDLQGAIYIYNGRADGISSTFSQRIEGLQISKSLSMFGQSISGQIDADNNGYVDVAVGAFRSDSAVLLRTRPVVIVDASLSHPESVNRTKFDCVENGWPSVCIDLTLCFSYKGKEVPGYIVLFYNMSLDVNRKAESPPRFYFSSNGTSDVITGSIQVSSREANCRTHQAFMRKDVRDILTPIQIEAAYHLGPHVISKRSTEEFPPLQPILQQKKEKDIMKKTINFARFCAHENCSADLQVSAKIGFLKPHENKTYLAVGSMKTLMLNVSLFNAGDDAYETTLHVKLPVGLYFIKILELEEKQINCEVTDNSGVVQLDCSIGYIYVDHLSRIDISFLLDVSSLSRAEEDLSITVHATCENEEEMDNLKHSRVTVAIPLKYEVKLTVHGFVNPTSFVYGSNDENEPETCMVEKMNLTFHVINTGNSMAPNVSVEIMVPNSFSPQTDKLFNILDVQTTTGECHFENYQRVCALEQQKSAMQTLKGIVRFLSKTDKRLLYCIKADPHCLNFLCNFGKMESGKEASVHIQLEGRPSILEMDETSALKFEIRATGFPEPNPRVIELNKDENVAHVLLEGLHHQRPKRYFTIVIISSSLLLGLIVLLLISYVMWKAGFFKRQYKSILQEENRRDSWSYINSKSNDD
Sequence of AP-2 complex subunit beta (Homo sapiens) (P63010 whole entry, looked up, one chain of several): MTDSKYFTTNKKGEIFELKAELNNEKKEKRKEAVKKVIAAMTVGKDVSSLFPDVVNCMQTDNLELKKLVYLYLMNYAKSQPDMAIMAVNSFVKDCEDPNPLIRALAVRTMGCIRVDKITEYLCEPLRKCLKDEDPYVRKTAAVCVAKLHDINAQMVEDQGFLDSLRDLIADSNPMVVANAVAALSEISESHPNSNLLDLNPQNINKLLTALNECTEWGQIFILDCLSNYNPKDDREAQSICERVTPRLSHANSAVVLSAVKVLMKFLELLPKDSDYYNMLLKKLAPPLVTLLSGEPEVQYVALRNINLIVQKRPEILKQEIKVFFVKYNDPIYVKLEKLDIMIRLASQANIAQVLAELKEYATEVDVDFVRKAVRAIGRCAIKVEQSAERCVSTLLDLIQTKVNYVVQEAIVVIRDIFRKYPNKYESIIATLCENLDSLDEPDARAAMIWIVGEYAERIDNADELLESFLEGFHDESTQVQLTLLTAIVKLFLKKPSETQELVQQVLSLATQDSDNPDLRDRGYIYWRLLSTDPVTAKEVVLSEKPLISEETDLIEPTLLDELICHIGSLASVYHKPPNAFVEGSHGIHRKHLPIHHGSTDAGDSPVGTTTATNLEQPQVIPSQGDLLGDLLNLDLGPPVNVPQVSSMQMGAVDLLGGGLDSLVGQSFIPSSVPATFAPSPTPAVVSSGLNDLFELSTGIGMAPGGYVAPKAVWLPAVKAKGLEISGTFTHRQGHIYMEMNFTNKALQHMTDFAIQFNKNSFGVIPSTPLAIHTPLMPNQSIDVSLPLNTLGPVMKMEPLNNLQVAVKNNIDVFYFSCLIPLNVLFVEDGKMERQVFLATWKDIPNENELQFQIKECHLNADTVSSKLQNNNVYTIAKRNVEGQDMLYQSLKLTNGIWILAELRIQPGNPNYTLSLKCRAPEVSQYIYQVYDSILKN
Sequence of Beta-adrenergic receptor kinase 1 (Homo sapiens) (P25098 whole entry, looked up): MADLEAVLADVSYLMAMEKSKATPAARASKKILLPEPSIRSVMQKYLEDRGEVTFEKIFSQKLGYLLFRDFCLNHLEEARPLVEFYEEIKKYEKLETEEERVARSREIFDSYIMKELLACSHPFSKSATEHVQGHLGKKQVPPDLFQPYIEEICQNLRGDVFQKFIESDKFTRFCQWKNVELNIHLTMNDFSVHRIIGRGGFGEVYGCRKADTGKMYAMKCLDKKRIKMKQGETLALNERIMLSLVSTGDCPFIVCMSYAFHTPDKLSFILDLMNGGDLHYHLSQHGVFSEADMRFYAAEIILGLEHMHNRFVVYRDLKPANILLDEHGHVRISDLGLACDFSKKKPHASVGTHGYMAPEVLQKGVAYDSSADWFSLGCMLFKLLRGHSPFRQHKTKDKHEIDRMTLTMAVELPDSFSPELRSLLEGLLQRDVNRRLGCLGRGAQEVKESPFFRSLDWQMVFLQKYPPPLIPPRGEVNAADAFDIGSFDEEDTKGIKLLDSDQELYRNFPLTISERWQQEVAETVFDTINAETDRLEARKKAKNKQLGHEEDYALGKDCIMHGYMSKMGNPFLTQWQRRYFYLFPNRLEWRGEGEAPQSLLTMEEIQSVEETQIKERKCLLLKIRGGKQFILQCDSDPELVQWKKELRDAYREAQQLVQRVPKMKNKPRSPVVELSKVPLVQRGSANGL
Sequence of Botulinum neurotoxin type A (Clostridium botulinum) (P0DPI0 whole entry, looked up): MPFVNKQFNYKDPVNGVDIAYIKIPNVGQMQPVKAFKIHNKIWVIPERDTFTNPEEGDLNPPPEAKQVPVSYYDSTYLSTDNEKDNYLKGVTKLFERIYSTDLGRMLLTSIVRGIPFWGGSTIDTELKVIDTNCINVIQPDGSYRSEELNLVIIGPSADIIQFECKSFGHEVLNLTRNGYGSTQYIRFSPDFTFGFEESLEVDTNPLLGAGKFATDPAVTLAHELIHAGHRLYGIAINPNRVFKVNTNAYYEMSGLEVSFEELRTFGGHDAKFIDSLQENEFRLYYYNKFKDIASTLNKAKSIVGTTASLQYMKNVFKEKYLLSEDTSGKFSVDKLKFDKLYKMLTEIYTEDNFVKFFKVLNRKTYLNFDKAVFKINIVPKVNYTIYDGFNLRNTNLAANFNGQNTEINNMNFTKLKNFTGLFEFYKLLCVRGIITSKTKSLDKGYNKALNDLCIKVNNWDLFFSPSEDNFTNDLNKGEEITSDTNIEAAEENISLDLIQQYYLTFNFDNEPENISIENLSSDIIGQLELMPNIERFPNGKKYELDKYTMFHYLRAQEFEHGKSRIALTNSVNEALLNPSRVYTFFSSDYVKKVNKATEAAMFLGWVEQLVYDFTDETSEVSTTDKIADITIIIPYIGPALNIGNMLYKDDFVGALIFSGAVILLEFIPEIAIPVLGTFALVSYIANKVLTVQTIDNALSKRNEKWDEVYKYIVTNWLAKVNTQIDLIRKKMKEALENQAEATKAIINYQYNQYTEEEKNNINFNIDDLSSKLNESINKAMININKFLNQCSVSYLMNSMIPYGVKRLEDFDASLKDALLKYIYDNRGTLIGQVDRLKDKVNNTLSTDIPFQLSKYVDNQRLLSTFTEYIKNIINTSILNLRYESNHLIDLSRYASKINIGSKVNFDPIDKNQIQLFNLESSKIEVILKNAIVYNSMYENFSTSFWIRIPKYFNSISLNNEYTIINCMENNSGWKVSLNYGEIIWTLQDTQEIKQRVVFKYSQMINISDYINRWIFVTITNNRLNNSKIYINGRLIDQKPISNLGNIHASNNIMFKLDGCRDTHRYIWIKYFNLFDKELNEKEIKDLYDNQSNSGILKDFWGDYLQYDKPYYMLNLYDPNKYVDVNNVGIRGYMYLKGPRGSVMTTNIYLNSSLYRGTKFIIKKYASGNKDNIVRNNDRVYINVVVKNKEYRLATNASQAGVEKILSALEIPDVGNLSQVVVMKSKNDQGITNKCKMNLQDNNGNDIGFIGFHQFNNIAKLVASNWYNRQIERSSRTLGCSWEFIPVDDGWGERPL

## CC(=O)C1=C(C)OC(N)=C(C(=O)OC(C)C)C12C(=O)Nc1ccccc12 (centres undefined)
[1]
  percent of DMSO control GFP: 102% (inactive)
[2]
  GFP response vs DMSO: 105% (inactive)
[3]
  percent response of DMSO control: 103% (inactive)
[4]
  GFP response vs DMSO: 99.4% (inactive)
[5]
  double positive events: 56.3%
  vesicle binding response: 194% (inactive)
[6]
  inhibition: 0.69% (inactive)
[7]
  superoxide response (% of plate): 103% (inactive)
[8]
  aptamer binding inhibition: 0% (inactive)
[9]
  inhibition: 0.23% (inactive)
[10]
  response: -0.91% (inactive)
[11]
  binding (% of control): 93.8% (inactive)
[12]
  inhibition: -2.3% (inactive)
[13]
  inhibition: -0.1% (inactive)
[14]
  inhibition: -1.4% (inactive)
[15]
  efflux inhibition (fraction of control): 0.1 (inactive)
[16]
  inhibition: 8% (inactive)
[17]
  differentiation response: -18% (inactive)

## COc1ccc(OC)c(C(O)C(C)N)c1 (centres undefined)
[1]
  percent of DMSO control GFP: 103% (inactive)
[2]
  GFP response vs DMSO: 94.1% (inactive)
[3]
  percent response of DMSO control: 95.4% (inactive)
[4]
  GFP response vs DMSO: 87.4% (inactive)
[5]
  double positive events: 59.9%
  vesicle binding response: 41.1% (inactive)
[6]
  inhibition: 7.85% (inactive)
[8]
  aptamer binding inhibition: 0% (inactive)
[9]
  inhibition: -0.56% (inactive)
[10]
  response: 1.5% (inactive)
[11]
  binding (% of control): 105% (inactive)
[12]
  inhibition: 2.2% (inactive)
[13]
  inhibition: 1.1% (inactive)
[14]
  inhibition: 3.1% (inactive)
[15]
  efflux inhibition (fraction of control): 0.61 (active)
[16]
  inhibition: 10% (inactive)
[17]
  differentiation response: 24.7% (inactive)

## CC(C)[C@@]1(NC(=O)[C@@H]2C[C@@H]3c4cccc5[nH]cc(c45)C[C@H]3N(C)C2)O[C@@]2(O)[C@@H]3CCCN3C(=O)[C@H](Cc3ccccc3)N2C1=O
[1]
  percent of DMSO control GFP: 88.4% (inactive)
[2]
  GFP response vs DMSO: 132% (inactive)
[3]
  percent response of DMSO control: 112% (inactive)
[4]
  GFP response vs DMSO: 84.2% (inactive)
[5]
  double positive events: 74.1%
  vesicle binding response: 240% (inactive)
[6]
  inhibition: -14.9% (inactive)
[7]
  superoxide response (% of plate): 98.1% (inactive)
[8]
  aptamer binding inhibition: -3% (inactive)
[9]
  inhibition: 0.81% (inactive)
[10]
  response: 1.06% (inactive)
[11]
  binding (% of control): 114% (inactive)
[12]
  inhibition: -9.2% (inactive)
[13]
  inhibition: -1.6% (inactive)
[14]
  inhibition: -32% (inactive)
[15]
  efflux inhibition (fraction of control): 0.37 (inactive)
[16]
  inhibition: 9% (inactive)
[17]
  differentiation response: 4.09% (inactive)

## O=C(O)c1[nH]c(=O)[nH]c(=O)c1F
[18]
  GFP response vs DMSO: 96.9% (inactive)
[18]; [21]
  GFP response vs DMSO: 97.6%
[18]; [22]
  GFP response vs DMSO: 95.6%
[19]
  GFP response relative to DMSO: 100% (inactive)
[19]; [23]
  GFP response relative to DMSO: 97.5%
[19]; [24]
  GFP response relative to DMSO: 100%
[20]
  GFP response, % of DMSO: 100% (inactive)
[20]; [21]
  GFP response, % of DMSO: 99.3%
[20]; [22]
  GFP response, % of DMSO: 100%

## Cc1ccc(/C=C2\C(=O)NC(=O)N(CC3CCCO3)C2=O)s1 (centres undefined)
[18]
  GFP response vs DMSO: 92.7% (inactive)
[18]; [21]
  GFP response vs DMSO: 95.9%
[18]; [22]
  GFP response vs DMSO: 94.8%
[19]
  GFP response relative to DMSO: 102% (inactive)
[19]; [23]
  GFP response relative to DMSO: 102%
[19]; [24]
  GFP response relative to DMSO: 104%
[20]
  GFP response, % of DMSO: 82.6% (inactive)
[20]; [21]
  GFP response, % of DMSO: 86.2%
[20]; [22]
  GFP response, % of DMSO: 79.5%

## O=C1/C(=C\c2ccc(Cl)c(Cl)c2)N2CCC1CC2
[18]
  GFP response vs DMSO: 102% (inactive)
[18]; [21]
  GFP response vs DMSO: 101%
[18]; [22]
  GFP response vs DMSO: 99.1%
[19]
  GFP response relative to DMSO: 124% (inactive)
[19]; [23]
  GFP response relative to DMSO: 119%
[19]; [24]
  GFP response relative to DMSO: 130%
[20]
  GFP response, % of DMSO: 100% (inactive)
[20]; [21]
  GFP response, % of DMSO: 101%
[20]; [22]
  GFP response, % of DMSO: 96.8%

## CN1CCN(c2ccc([N+](=O)[O-])c(Sc3ccccn3)c2)CC1
[18]
  GFP response vs DMSO: 98.4% (inactive)
[18]; [21]
  GFP response vs DMSO: 98.9%
[18]; [22]
  GFP response vs DMSO: 99.5%
[19]
  GFP response relative to DMSO: 95.4% (inactive)
[19]; [23]
  GFP response relative to DMSO: 96%
[19]; [24]
  GFP response relative to DMSO: 95.1%
[20]
  GFP response, % of DMSO: 103% (inactive)
[20]; [21]
  GFP response, % of DMSO: 103%
[20]; [22]
  GFP response, % of DMSO: 102%
